Values without a mark were called inactive. The source made the active and inactive calls.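 Rule for the calls: active = growth inhibition above 50% at the single 2 µM test dose, taken to imply half-maximal potency below 2 µM; inactive = the rest.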
Assay: antimalarial activity against Dd2 strain (AID 2302);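 note: 0% = DMSO untreated growth and 100% = chloroquine plus artemisinin killed control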
Conditions: P. falciparum Dd2 in RBCs, LDH growth readout, 72 h; at 2 µM; stronger effect = higher value

SMILES	growth inhibition
CCCCC(NCC)c1ccc(OCCOc2ccc(C(CCCC)NCC)cc2)cc1 (stereo not given)	99% (active)
CC(C)(C)c1ccc(CN2CCCCC(NC(=O)c3cc(-c4ccccc4Cl)cs3)C2)cc1 (stereo not given)	98% (active)
CN(C)Cc1cccc(-c2ccc(NC(=O)c3ccc4c(=O)n(CC5CCCO5)cnc4c3)cc2)c1 (stereo not given)	14%
CC1CCN(CC[C@H]2CCCN2S(=O)(=O)c2cccc(NC(=O)c3ccc(-c4ccc(Cl)cc4)o3)c2)CC1	65% (active)
CCOC(=O)C1=C(C)NC2=C(C(=O)CC(C)(C)C2)C1c1ccc(Cl)cc1 (stereo not given)	84% (active)
CCn1cnc2c(N3CCCS3(=O)=O)cc(C(=O)N[C@@H](Cc3ccccc3)[C@H](O)CNC(C)(C)c3cccc(C(F)(F)F)c3)cc21	97% (active)
Cc1ccc2[nH]c(C3CCCNC3)c(-c3ccncc3)c2c1 (stereo not given)	22%
COC(=O)[C@@H](NC(=O)[C@H](CC(C)C)Nc1ccc(C#N)c2ccccc12)c1ccc(O)cc1	87% (active)
CCC(C)Oc1ccc(CCCON2C(N)=NC(N)=NC2(C)C)cc1 (stereo not given)	95% (active)
C[C@H]1CN(Cc2cccc(-c3cc(CNC(=O)c4cccc(CN5CCN(CCOc6ccccc6)CC5)c4)ccc3F)c2)CCN1	88% (active)
O=C1CCCN1CCCNCc1cccc(-c2ccc(-c3nc4ccccc4[nH]3)s2)c1	0%
CC(=O)N[C@H](C(=O)Nc1cccc(-c2ccc(-c3nc4c(C)cccc4[nH]3)s2)c1)C(C)C	29%
O=C(Cc1cccc(Cl)c1)Nc1cccc(-c2c[nH]c3nc(Nc4cccc(O)c4)ncc23)c1	74% (active)
CC(C)CNC(=O)c1cncc(-c2ccc(CN3CCC(N4CCCC4)CC3)cc2)c1	42%
O=C(Nc1ccccc1Cc1ccccc1)c1ccccc1C(F)(F)F	85% (active)
CC(C)CCN1CCC(Oc2ccc(NC(=O)c3cccs3)cc2Cl)CC1	96% (active)
CNC(=O)c1cnc(Nc2ccc(N3CCN(C)CC3)c(C)c2)nc1NC	38%
O=C(Nc1ccc(N2CCNCC2)nc1)c1oc(-c2ccccc2)nc1C(F)(F)F	62% (active)
Cc1ccc2nc(C)cc(NN=Cc3ccc([N+](=O)[O-])cc3)c2c1	15%
CN1CCN(CCCN(Cc2csc(-c3ccc(CNCc4ccccc4)cc3)n2)C(=O)Nc2ccc3ccccc3c2)CC1	63% (active)

SMILES	growth inhibition
CCOc1ccccc1N1CCN(CCCNC(=O)/C(=C/C=C/c2cc3cc(Cl)c(Cl)cc3[nH]2)OC)CC1	93% (active)
CC(O)C1CCCCN1C(=O)c1cccc(-c2cccc(-c3nc4ccc(F)cc4[nH]3)c2)c1 (stereo not given)	99% (active)
COc1cc(CN2CCC(NC(=O)[C@H](Cc3ccccc3)NC(=O)Nc3ccc(Oc4ccccc4)cc3)C2)ccc1O (stereo not given in full)	-2%
COc1ccc(CNC2CCCC2)cc1-c1ccc(S(=O)(=O)NCCN2CCCC2)s1	17%
CS(=O)(=O)CCOCc1ccc(-c2ccc3ncnc(Nc4ccc(OCc5cccc(F)c5)c(Cl)c4)c3c2)o1	43%
Oc1ccc(Nc2ccnc3cc(Cl)ccc23)cc1	97% (active)
CC[C@H]1CN(Cc2cccc(O)c2)CC[C@H]1CCCc1ccnc2ccc(O)cc12	98% (active)
COc1ccc(Nc2nc(NC3CCCC3)cc(-c3ccc(OC)cc3)n2)cc1	15%
Cc1cc(N2CCCC2=O)ccc1-c1ccc(C(=O)N2CCC(Oc3cccc(Cl)c3)CC2)cc1	98% (active)
Cc1[nH]c2ccc(NS(C)(=O)=O)cc2c1C1CCN(CCC2CCN(C(=O)/C=C/c3ccc(Cl)c(Cl)c3)CC2)CC1	94% (active)
O=[N+]([O-])c1ccc(Nc2nc(NN=Cc3ccc(-c4ccc([N+](=O)[O-])cc4)o3)nc(Nc3ccccc3)n2)cc1	74% (active)
COc1cccc(Nc2nc(C)cc(NCc3ccc(-c4c(C)noc4C)cc3)n2)c1	42%
CC(C)CCNC(=O)[C@@H]1[C@H]2C(=O)N(C3CCCCC3)C(=O)[C@H]2[C@H]2C=C[C@@H]3C(c4ccc(C(C)(C)C)cc4)=NO[C@@H]3N21	48%
COc1ccc(-c2cccc(NC(=O)c3cccc(C#N)c3)c2)cc1CN1CCN(C)CC1	16%
COc1ccc2nccc(N3CCC(SCCNS(=O)(=O)c4ccc5c(c4)NC(=O)CS5)C3)c2n1 (stereo not given)	17%
CC[C@H](C)CNC(=O)c1cncc(-c2cccc(CNCCCc3ccccc3)c2)c1	0%
Cn1c(NC2=NC3(c4ccccn4)N=C(Nc4nc5ccccc5n4C)NC3(c3ccccn3)N2)nc2ccccc21 (stereo not given)	44%
Cc1cccc2[nH]c(-c3ccc(-c4cccc(CNCCN(C)C)c4)cc3)nc12	98% (active)
CCn1nc(C(=O)NC2CCOc3ccccc32)c2ccccc2c1=O (stereo not given)	59% (active)
CC(Nc1ccnc2cc(Cl)ccc12)c1ccc(S(N)(=O)=O)cc1 (stereo not given)	21%

Reference: PubChem BioAssay
